Data: the antibiotic and cytotoxicity screens of Wong et al. (2023)
Among all 39,000 compounds or so, about 500 (1.3%) were called active. Many of the other results were omitted from the sample, so actives are more common in it than they were.

The compounds below were run on S. aureus RN4220 (assay: growth inhibition call (relative growth <= 0.2)). Conditions: 50 µM.

| SMILES | growth inhibition call |
| --- | --- |
| COC(=O)C(c1ccccc1)C1CCCCN1.Cl (configuration not stated) | inactive |
| O=c1cccc2n1C[C@@H]1C[C@H]2CN(CCO)C1 | inactive |
| c1ccc2cc3c(cc2c1)-c1cccc2cccc-3c12 | inactive |
| C[C@H]1O[C@H](O[C@H]2[C@H](O)[C@@H](O)[C@@H](O)[C@H](O)[C@@H]2O)[C@@H](N)C[C@@H]1NC(=N)C(=O)O | inactive |
| CN1C(=O)[C@]23CC4=CC=C[C@H](O)[C@H]4N2C(=O)[C@@]1(CO)SS3 | inactive |
| O=C([O-])Cc1ccccc1.[Na+] | inactive |
| CCC1(C2OC(C3OC(O)(CO)C(C)CC3C)CC2C)CCC(C2(C)CCC3(CC(O)C(C)C(C(C)C(OC)C(C)C(=O)[O-])O3)O2)O1.[Na+] (configuration not stated) | active |
| NC(=O)c1cc([N+](=O)[O-])cc([N+](=O)[O-])c1 | inactive |
| CC1=CC(=O)c2c(O)cccc2C1=O | active |
| CCn1cnc2c(Nc3cccc(Cl)c3)nc(N[C@@H]3CCCC[C@@H]3N)nc21 | inactive |
| CCCCOC(=O)C1=CC(=O)CC(C)(C)O1 | inactive |
| Cc1nc2c(=O)n(C)c(=O)nc-2n(C)n1 | inactive |
| CCCCOC(=O)c1ccccc1C(=O)OCCCC | inactive |
| CCC1=C[C@@H]2[C@H](C1)C[C@]2(CN)CC(=O)O | inactive |
| O=[N+]([O-])c1cc([As](=O)(O)O)ccc1O | inactive |
| CC(=O)N[C@@H]1[C@H](O[C@@H]2O[C@H](C[C@@H](O)[C@H]3O[C@@H](n4ccc(=O)[nH]c4=O)[C@H](O)[C@@H]3O)[C@H](O)[C@H](O)[C@H]2NC(=O)/C=C/CCCCCCCCC(C)C)O[C@@H](CO)[C@H](O)[C@H]1O | active |
| Cc1noc(C)c1CN1CCNCC1 | inactive |
| O=C1C=CC(=O)c2c(O)cccc21 | inactive |
| O=C1[O][SbH]23[O]C(=O)C([O]2)C2[O][SbH]4([O]C(=O)C([O]4)C1[O]3)[O]C2=O | inactive |
| OCCN1CC2(CCN(c3nccs3)C2)C1 | inactive |
| CC(C)(CN)CNc1ccc([N+](=O)[O-])c2cccnc12 | inactive |

| SMILES | growth inhibition call |
| --- | --- |
| CN1CC2(CNC2)OCCS1(=O)=O | inactive |
| COC(=O)[C@@H](N)CCCNC(N)=N[N+](=O)[O-] | inactive |
| CC(C)[N+](C)(CCC(C(N)=O)(c1ccccc1)c1ccccc1)C(C)C.[I-] | inactive |
| O[C@H]1[C@H](O)[C@@H](O)CN2CC[C@H](O)[C@H]12 | inactive |
| CN(C)C(=O)Oc1ccc[n+](C)c1.[Br-] | inactive |
| COP(=S)(OC)Oc1cc(Cl)c(Cl)cc1Cl | active |
| C[C@@H]1CN([C@@H](C)CO)C(=O)CCCn2cc(nn2)CO[C@@H]1CN(C)C(=O)Oc1cccc2ccccc12 | inactive |
| C=CCOC(Cn1ccnc1)c1ccc(Cl)cc1Cl.O=S(=O)(O)O (configuration not stated) | active |
| O=C(c1ccccc1)C12CN3CN(CN(C3)C1)C2 | inactive |
| COc1cc2c3cc1Oc1c(OC)c(OC)cc4c1[C@@H](Cc1cccc(c1)Oc1ccc(c(O)c1)C[C@@H]3N(C)CC2)N(C)CC4 | inactive |
| CC(=O)[O][Cd][O]C(C)=O | active |
| O=C(O)C[C@H]1CC[C@@H]2NC[C@H](O)COC[C@H]2O1 | inactive |
| N[C@@]1(C(=O)O)CC[C@@H](C(=O)O)C1.N[C@]1(C(=O)O)CC[C@H](C(=O)O)C1 | inactive |
| Oc1c(Cl)c(Cl)c(Cl)c(Cl)c1Cl | active |
| CCC(COC(=O)c1cc(OC)c(OC)c(OC)c1)(c1ccccc1)N(C)C.O=C(O)C=CC(=O)O (configuration not stated) | inactive |
| CC[C@@]1(O)C[C@H](O[C@H]2C[C@H](N(C)C)[C@H](O)[C@H](C)O2)c2c(cc3c(c2O)C(=O)c2c(O)ccc(O)c2C3=O)[C@H]1C(=O)OC | inactive |
| CC(=O)[O][Hg][c]1ccccc1 | inactive |
| CCCC(=O)c1c(O)[nH]c(=O)[nH]c1=O | inactive |
| C#CCOS(=O)OC1CCCCC1Oc1ccc(C(C)(C)C)cc1 (configuration not stated) | inactive |
| CN(C)C(=S)SSC(=S)N(C)C | active |
| CN[C@@H]1[C@@H](O)[C@@H](O[C@@H]2[C@@H](O)[C@H](O[C@H]3O[C@H](CN)CC[C@H]3N)[C@@H](N)C[C@H]2N)OC[C@]1(C)O.CN[C@@H]1[C@@H](O)[C@@H](O[C@@H]2[C@@H](O)[C@H](O[C@H]3O[C@H]([C@@H](C)N)CC[C@H]3N)[C@@H](N)C[C@H]2N)OC[C@]1(C)O.CN[C@@H]1[C@@H](O)[C@@H](O[C@@H]2[C@@H](O)[C@H](O[C@H]3O[C@H]([C@@H](C)NC)CC[C@H]3N)[C@@H](N)C[C@H]2N)OC[C@]1(C)O | inactive |

| SMILES | growth inhibition call |
| --- | --- |
| CC(=O)OC1CC(OC2C(O)CC(OC3C(O)CC(OC4CCC5(C)C(CCC6C5CC(O)C5(C)C(C7=CC(=O)OC7)CCC65O)C4)OC3C)OC2C)OC(C)C1OC1OC(CO)C(O)C(O)C1O (configuration not stated) | inactive |
| CCN(CC)S(=O)(=O)c1ccc(Cn2nc(C(=O)Nc3ccc(N4CCCCC4)cc3)c3ccccc32)cc1 | inactive |
| NCCO.NCCO.O[AsH]O[AsH]O (configuration not stated) | inactive |
| CC1=C2CC3C(CC=C4CC(O)CCC43C)C2CCC12OC1CC(C)CNC1C2C (configuration not stated) | inactive |
| CC(C)[C@@H]1NC[C@@H]2CCCN2C1=O | inactive |
| C[C@@]12NC(=O)CN1CCc1ccccc12 | inactive |
| CCCCCCCCCCCCCCCC[n+]1ccccc1.[Cl-] | inactive |
| CC[C@@H](C(=O)[C@@H](C)[C@@H](O)[C@H](C)[C@@H]1O[C@@H]([C@@H](CC)C(=O)O)CC[C@@H]1C)[C@H]1O[C@]2(C=C[C@@H](O)[C@]3(CC[C@@](C)([C@H]4CC[C@](O)(CC)[C@H](C)O4)O3)O2)[C@H](C)C[C@@H]1C | active |
| C[C@@H](CN)CC(=O)O | inactive |
| CC(C)(C)C(=O)C(Oc1ccc(Cl)cc1)n1cncn1 (configuration not stated) | inactive |
| CCO[C@H]1[C@H]2CC[C@@H]1NC2 | inactive |
| N#Cc1nn(-c2c(Cl)cc(C(F)(F)F)cc2Cl)c(N)c1S(=O)C(F)(F)F (configuration not stated) | inactive |
| C[C@@H]1CN([C@H](C)CO)C(=O)CCCn2nncc2CO[C@@H]1CN(C)C(=O)Oc1ccc2ccccc2c1 | inactive |
| CCNS(=O)(=O)C(F)(F)C(F)(F)C(F)(F)C(F)(F)C(F)(F)C(F)(F)C(F)(F)C(F)(F)F | inactive |
| CCCCC(=O)N1C[C@@H]2CCNC[C@@H]21 | inactive |
| O.O.O.O=C([O-])C1[O][Sb]2[O]C(=O)C([O]2)C(C(=O)[O-])[O][Sb]2[O]C(=O)C1[O]2.[K+].[K+] (configuration not stated) | inactive |
| CNC1C(O)C(OC2C(N)CC(N)C(OC3OC(C(C)O)C(O)C(O)C3N)C2O)OCC1(C)O (configuration not stated) | active |
| Cc1ccc(OC(=O)N(C)C[C@H]2OCc3ccccc3-c3c(n(C)c4ccccc34)C(=O)N([C@@H](C)CO)C[C@@H]2C)cc1 | inactive |
| COC(=O)C[C@@H]1CC[C@@H]2NC[C@H](O)COC[C@H]2O1 | inactive |
| CO[C@H]1[C@@H](O)C[C@@H](O[C@H]2[C@@H](O)C[C@@H](O[C@H]3[C@@H](O)C[C@@H](O[C@H]4CC[C@@]5(C)[C@@H](CC[C@H]6[C@@H]5C[C@@H](O)[C@@]5(C)[C@H](C7=CC(=O)OC7)CC[C@@]65O)C4)O[C@@H]3C)O[C@@H]2C)O[C@@H]1C | inactive |
